This is a sample that favours compounds with a hit; in the whole collection about 18% have one here.
TDP1 cell noCPT = qHTS for Inhibitors of human tyrosyl-DNA phosphodiesterase 1 (TDP1): qHTS in cells in absence of CPT; DT40 Tdp1-/- hTDP1 cells, no CPT, ATP luminescence, 48 h; Potency, µM (highest dose often 46.2 µM), for inactives: top-dose activity change, negative = growth inhibition, most hits filed as inhibitors; hit rate 15% among 420,000; also: potency is read from the fitted curve at half-maximal effect; % is scaled to controls: 0 for no effect and ±100 for the full control effect; nearly all actives have a fitted effect of over 55% in size
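Growth kinetics read by CellTiter-Glo luminescence after ≥48 hr at 37 °C. Cells: DT40 Tdp1-/- stably carrying human TDP1, 400 per well, compound exposure in the absence of CPT (DMSO vehicle).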
HepG2 viability = counter-screen for TGF-b inhibitors: cytotoxicity in HepG2 cells; HepG2 CAGA-GFP viability, ATP luminescence, 18 h; hit rate 0.76% among 410,000; Potency, µM (doses to about 46.1 µM), for the others: at the highest dose activity change, negative = cytotoxicity, usual class: cytotoxic; also: potency is read from the fitted curve at half-maximal effect
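HepG2 CAGA-GFP cells (1000/well, DMEM with 1% FBS) received compound, then TGF-beta at 500 pg/mL final, and were incubated 18 hours at 37 degrees C. Viability was read by CellTiter-Glo luminescence. Media-only wells were set as complete cell-killing and DMSO as no toxicity.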
DT40 TDP1 CPT = DT40-hTDP1 cell growth loss with CPT | chicken DT40 Tdp1-/-;hTDP1 cells + 20 nM CPT, ATP luminescence, 48 h | Potency, µM (series often up to 46.2 µM), for the others: top-dose activity change, negative = growth inhibition, most hits filed as inhibitors | hit rate 12% among 420,000 | AID 686979; also: potency is read from the fitted curve at half-maximal effect; % is scaled to controls: 0 for no effect and ±100 for the full control effect; nearly all actives have a fitted effect of over 55% in size
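Cell growth measured by CellTiter-Glo luminescence after a minimum 48 h, 37 C compound exposure with 20 nM CPT in Tdp1-knockout DT40 cells stably expressing hTDP1, seeded 400/well; qHTS titration format.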
TDP1 block = blocks human tyrosyl-DNA phosphodiesterase 1. Potency, µM (titrated, usually from 130 µM), inactives show at the top dose activity change, negative = inhibition, hits mostly inhibitors. recombinant TDP1, AlphaScreen DNA substrate cleavage. hit rate 0.28% among 350,000; also: potency is read from the fitted curve at half-maximal effect; % is scaled to controls: 0 for no effect and ±100 for the full control effect; nearly all actives have a fitted effect of over 40% in size
Target sequence (Q9NUW8 whole entry, looked up): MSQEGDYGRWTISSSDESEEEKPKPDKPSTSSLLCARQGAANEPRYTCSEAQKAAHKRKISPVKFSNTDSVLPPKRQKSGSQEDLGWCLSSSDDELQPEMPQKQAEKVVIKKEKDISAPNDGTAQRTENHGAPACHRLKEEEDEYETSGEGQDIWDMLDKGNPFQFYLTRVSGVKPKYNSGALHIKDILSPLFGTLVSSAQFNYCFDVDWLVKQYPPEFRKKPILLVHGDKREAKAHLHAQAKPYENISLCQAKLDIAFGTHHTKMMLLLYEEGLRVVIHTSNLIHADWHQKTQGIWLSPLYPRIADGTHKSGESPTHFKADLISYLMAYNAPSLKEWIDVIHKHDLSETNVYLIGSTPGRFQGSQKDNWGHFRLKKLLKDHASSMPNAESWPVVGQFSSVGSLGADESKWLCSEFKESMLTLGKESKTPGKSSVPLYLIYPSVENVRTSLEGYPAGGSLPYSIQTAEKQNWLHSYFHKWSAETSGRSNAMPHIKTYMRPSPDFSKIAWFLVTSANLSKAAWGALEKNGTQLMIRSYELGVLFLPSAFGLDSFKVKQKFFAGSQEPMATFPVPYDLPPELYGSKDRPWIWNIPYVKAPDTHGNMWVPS
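AlphaScreen read-out: signal falls as enzyme removes the 3' tyrosine-FITC from a 5'-biotinylated DNA oligo (15 nM, 5 min, RT). Enzyme was E. coli-made recombinant Tdp1 at 1 nM, exposed to compound for 15 min beforehand; beads 10 ug/ml, 10 min.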
IL1B secr inh = blocks inflammasome-driven IL-1 beta release | activity change, % at 57.5 µM | THP-1 LPS/ATP IL-1B secretion, AlphaLISA, 16 h; stronger effect = lower value | hit rate 4.7% among 360,000; in the data active = activity change below about -50%; inconclusive = mostly about -30% to -49%; also: % is scaled to controls: 0 for no effect and ±100 for the full control effect
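THP-1 cells pretreated 1 hr with compounds (up to 57.5 uM final), then stimulated with LPS (250 ng/mL final) plus ATP (1.25 mM final); secreted IL-1B measured by AlphaLISA after 16 hr, decreased signal indicating inhibition.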
TGFb SMAD3 inh = TGF-b pathway inhibition; HepG2 CAGA-GFP TGF-b/SMAD3 reporter, GFP fluorescence, 18 h; TGF-beta stimulated, 500 pg/mL final; Potency, µM (series often up to 46.1 µM), inactives show top-dose activity, negative = inhibition, usual class: inhibitors; hit rate 1.2% among 410,000; also: potency is read from the fitted curve at half-maximal effect; % is scaled to controls: 0 for no effect and ±100 for the full control effect; nearly all actives have a fitted effect of over 65% in size
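HEPG2 CAGA-GFP cells (1000/well, DMEM with 1% FBS) were pre-incubated 2 h at 37 degrees C, given compound by pin tool, then stimulated with TGF-beta at 500 pg/mL final for 18 h before per-cell GFP fluorescence imaging.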
* marks the source's active call; other numbers are inactive results; ? = inconclusive; . = no result given; [ ] = remark or other dose. Unless noted, calls follow the shape of the dose curve; as a rule, active = well fitted curve in the direction sought with a large enough effect; inconclusive = small, poorly fitted or top-dose-only effect, or another doubt; inactive = no such curve, though single readings can be large; an effect the other way counts as inactive or inconclusive.

SMILES	TDP1 cell noCPT	HepG2 viability	DT40 TDP1 CPT	TDP1 block	IL1B secr inh	TGFb SMAD3 inh
COc1ccccc1-c1nc(S(=O)(=O)c2ccc(Cl)cc2)c(N2CCCCCC2)o1	16µM*	-3%	16µM*	.	.	-2%
Cc1ccc(Cl)cc1N1CCN(C(=O)CCC(=O)Nc2ccc3nc(N4CCC(C)CC4)cc(C)c3c2)CC1	13µM*	-13%	23µM*	0%	.	4%
CCC1(CC)Cc2ccccc2-c2nc(CN(C)C)[nH]c(=O)c21	16µM*	-16%	?	.	-3	-17%
COc1cc(/C=C2/SC(=S)N(CCC(=O)Nc3ccc(C(=O)O)cc3)C2=O)cc(OC)c1OC	13%	-5%	9%	5%	?	2%
Cn1c(=O)c2c(nc(NCc3ccccc3)n2C)n(C)c1=O	-18%	-1%	?	3%	17	3%
CCOC(=O)c1cc(C(=O)OCC)c2cccc(C)n2c1=O	13µM*	4%	7.3µM*	-3%	-4	?
CC1=C(C)CS(=O)N(S(=O)(=O)c2ccccc2)C1 (configuration not stated)	10µM*	-39%	23µM*	-4%	-50*	?
COc1ccc(C(=O)N/N=C/c2ccc(OC)c(CN3CCc4cc(OC)c(OC)cc4C3C)c2)cc1 (configuration not stated)	?	-48%	?	6%	8	-15%
O=C(CN1CCN(S(=O)(=O)c2ccccc2)CC1)Nc1ccccc1C(=O)c1ccccc1	?	-37%	?	3%	-4	?
Cc1ccc(Cl)cc1NC(=O)c1cc2c(=O)n3cccc(C)c3nc2n1C	0.52µM*	-7%	0.58µM*	3%	.	-23%
COc1cc(C(=O)NCC(c2ccco2)N2CCc3ccccc32)cc(OC)c1OC (configuration not stated)	9.2µM*	0%	?	4%[0.505 µM]	0	2%
CCCC(C)C(=O)Nc1ncc(S(=O)(=O)c2ccc([N+](=O)[O-])cc2)s1 (configuration not stated)	?	-16%	15µM*	4%	53	0%
COc1ccc(CN(C)C(=O)c2ccc(OCC(=O)N3CCOCC3)c(OC)c2)cc1	-6%	-4%	-18%	0%	15	-28%
CCCN(C(=O)CSCC(=O)Nc1ccc(OC)cc1)c1c(N)n(Cc2ccccc2)c(=O)[nH]c1=O	-4%	-8%	11%	.	3	-2%
COCCNC(=O)Cn1c(=O)n(Cc2ccco2)c(=O)c2ccccc21	2%	3%	6%	0%	-6	19%
COc1ccc(CN2C(=O)c3ccccc3C(/C=N\OCc3ccc(F)cc3)C2=O)cc1 (configuration not stated)	8.2µM*	-17%	?	5%	0	?
O=C(Nc1ccc(F)cc1)c1ccc(Br)c(S(=O)(=O)N2CCOCC2)c1	?	-10%	?	6%[0.0935 µM]	?	?
Cc1ccc(N2C(=O)CC(Sc3ncn[nH]3)C2=O)cc1C (configuration not stated)	5.2µM*	-3%	4.6µM*	-1%	-6	-1%
CCOc1ccc(/C=N/NC(=O)c2[nH]ncc2Br)c(O)c1	5.2µM*	-51%	5.2µM*	-3%	135	3%
COCCn1c(C)cc(C(=O)COC(=O)c2ccc(S(=O)(=O)N(C)C)cc2)c1C	-3%	4%	-7%	0%	14	6%
CCn1c(SCC(=O)N2CCc3ccccc3C2)nc2c1c(=O)n(C)c(=O)n2C	-26%	-11%	23µM*	3%	51	2%
Cc1ccc(S(=O)(=O)N2CCC(C(=O)OCC(=O)NC3(C#N)CCCCC3)CC2)cc1C	5%	0%	12%	0%	13	5%
CCOC(=O)c1ccccc1NC(=O)c1nn(-c2ccc(C)cc2)c(=O)n(C)c1=O	?	0%	?	7%	.	4%
COc1cccc(/C=C/C(=O)OCC(=O)NCCC2=CCCCC2)c1	23µM*	-8%	?	-3%	20	-7%
CCC(=O)NC(c1ccco1)c1cc(Cl)c2cccnc2c1OC (configuration not stated)	.	-3%	.	0%	.	?
SMILES	TDP1 cell noCPT	HepG2 viability	DT40 TDP1 CPT	TDP1 block	IL1B secr inh	TGFb SMAD3 inh
COc1cccc(-c2nnc3n2N=C(c2ccc(OC)cc2OC)CS3)c1	.	.	.	17%	.	.
O=C(Cc1ccccc1)Nc1nccs1	-14%	-2%	-17%	.	-5	10%
COc1ccccc1NC(=O)c1ccc(COc2ccc(C)c(C)c2)o1	?	-8%	?	-11%	.	-1%
CN1CCN(S(=O)(=O)c2cccc(C(=O)Nc3ccc(Br)cc3Br)c2)CC1	?	-27%	?	.	-17	-23%
CC(NCC(=O)Nc1cc(S(=O)(=O)N2CCOCC2)ccc1N1CCOCC1)c1ccco1 (configuration not stated)	8%	3%	-14%	3%	0	3%
COCCCN(C(=O)c1cc(Cl)nc2ccccc12)c1c(N)n(Cc2ccccc2)c(=O)[nH]c1=O	-4%	-6%	8%	-4%	11	-4%
N=C1/C(=C/c2ccc(-c3cccc(C(=O)O)c3)o2)C(=O)N=C2SC=C(c3ccccc3)N12	-18%	-39%	?	35µM*	39	-14%
Cc1ccc(OCCCCNC2CCCCC2)c(C)c1	12µM*	-73%	21µM*	5%	-63*	?
O=C(Nc1ccc(C(=O)N2CCN(c3ccc(Cl)cc3)CC2)cc1)c1nsc2ccccc12	?	-23%	?	3%	.	5%
